Reference: PubChem BioAssay AID1053175 (ICCB-Longwood Screening Facility, Harvard Medical School, 2014)
Values joined by “and” are separate entries in the source; they are usually repeats but may differ in a detail not shown here. Equal entries are not always repeated. About 700 (0.21%) of roughly 330,000 compounds were called active.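 The calls were made as follows: active = OD600 absorbance below the run mean of sample wells minus 3.6 SD, in any replicate (cut at about 0.56 in these data); inactive = the rest.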 For the sample, actives were picked, then their nearest neighbours and some compounds at random. A structure can be active in one record and inactive in another.

Assay: antibacterial activity against Escherichia coli – OD600, primary screen (AID 1053175)
Settings: Escherichia coli growth, OD600, 23 h; stronger effect = lower value

| Compound | OD600 absorbance |
| --- | --- |
| CN1C(=O)C2C(C=Cc3ccccc3)N3C(=O)CN(Cc4ccc(-c5ccccc5)cc4)C(=O)[C@@]3(Cc3ccccc3)C2C1=O (stereo not given in full) | 0.678 (inactive) |
| O=C(NN=C1CC(c2ccccc2)Oc2ccccc21)c1ccc(O)cc1 (stereo not given) | 0.541 (inactive) |
| CCc1c(Nc2ccccc2Cl)nc(N)[nH]c1=O | 0.475 (active) |
| Cc1ccc(-c2nn(-c3ccccc3)cc2C(=O)NC2CCC(O)CC2)cc1 (stereo not given) | 0.658 (inactive) |
| Nc1nnnn1N=Cc1ccc(O)cc1 | 0.733 (inactive) |
| CC(=O)Nc1ccc(C(C)=NNC(=O)c2ccc(-c3ccccc3)cc2)cc1 | 0.685 (inactive) |
| CCc1ccc(-c2nn(-c3ccccc3C)cc2C(=O)N2CCN(C3CCS(=O)(=O)C3)CC2)cc1 (stereo not given) | 0.66 (inactive) |
| O=C(Nc1cccc(O)c1)c1ccc(C(=O)c2ccccc2)o1 | 0.71 (inactive) |
| CN1CCN(CCC(=O)NN=Cc2cc([N+](=O)[O-])ccc2O)CC1 | 0.633 (inactive) |
| O=C(NN=Cc1cccc2ccccc12)c1cccnc1 | 0.676 (inactive) |
| O=C(Nc1nnc(COc2ccccc2)s1)Nc1ccccc1F | 0.649 (inactive) |
| O=C(C=CNNC(=O)c1ccccc1)c1ccc(Br)cc1 | 0.66 (inactive) |
| COC(=O)c1ccc(C=NNC(=O)C2CC(=O)N(c3ccc(F)cc3)C2)cc1 (stereo not given) | 0.657 (inactive) |
| Cc1cc(C)nc(NN=Cc2ccccc2OCc2ccccc2)n1 | 0.638 (inactive) |
| CCOc1ccc(Br)cc1C(=O)NN=Cc1c[nH]c2ccccc12 | 0.686 (inactive) |
| S=c1[nH]nc(-c2ccncc2)n1N=Cc1cccc2ccccc12 | 0.739 (inactive) |
| Cn1ccc(=Nc2ccc(NC(=O)c3ccc(N=c4ccn(C)c5ccc([N+](=O)[O-])cc45)cc3)cc2)cc1 | 0.104 (active) |
| COc1ccccc1NC(=S)N1CCN(c2ccc(F)cc2)CC1 | 0.68 (inactive) |
| CCOc1ccccc1C(=O)NN=Cc1coc2ccc(Cl)cc2c1=O | 0.656 (inactive) |
| CCOc1cc(C=NNc2ncnc(Cl)c2N)ccc1O | 0.682 (inactive) |
| Cc1ccc(C2=[N+]([O-])C3(CCCCCC3=NNC(N)=S)N(O)C2(C)C)o1 (stereo not given) | 0.771 (inactive) |
| Cc1nnc(NN=Cc2ccccn2)[nH]c1=O | 0.466 (active) |
| CCOC(=O)c1ccc(-c2ccc(C=NNC(=O)CN(c3ccccc3Cl)S(C)(=O)=O)o2)cc1 | 0.728 (inactive) |

| Compound | OD600 absorbance |
| --- | --- |
| OCCCNc1nc(-c2ccccc2)c2cc(Cl)ccc2n1 | 0.647 (inactive) |
| CCOC1OC(C(=O)N2CCN(Cc3ccc4c(c3)OCO4)CC2)=CC(c2ccc(Br)cc2)C1CCCO (stereo not given) | 0.677 (inactive) and 0.735 (inactive) |
| CCCCn1c(C=NNc2nc3ccccc3[nH]2)nc2ccccc21 | 0.684 (inactive) |
| CCOC1OC(C(N)=O)=CC(c2ccccc2)C1CCCO (stereo not given) | 0.702 (inactive) and 0.686 (inactive) |
| O=C(O)c1cc2c(o1)CCCC2=NO | 0.711 (inactive) |
| CC(C)(C)c1[nH]c2ccccc2c1C=NO | 0.683 (inactive) |
| O=C(NN=Cc1c[nH]c2ccccc12)c1ccc(O)c(O)c1 | 0.695 (inactive) |
| CC(C)(C)N1C(=O)C2C(c3ccc(Br)cc3)N3C(=O)N(c4ccccc4)C(=O)[C@@]3(Cc3ccccc3)C2C1=O (stereo not given in full) | 0.71 (inactive) |
| COc1cc(C(=O)ON=C2C=CC(=O)C=C2C)cc(OC)c1OC | 0.685 (inactive) |
| COc1ccc(C(=O)ON=C2CCS(=O)(=O)c3sccc32)cc1 | 0.66 (inactive) |
| CC1CN(C(=S)Nc2ccccc2F)CC(C)O1 (stereo not given) | 0.662 (inactive) |
| C=CCc1cc(C)ccc1OCCCn1ccnc1 | 0.666 (inactive) |
| CCN(CC)C(=O)c1[nH]cnc1C(=O)NC(Cc1ccccc1)C(=O)OC(C)(C)C (stereo not given) | 0.689 (inactive) |
| CC1CC2OC(=O)[C@]3(C)C2C(OC3(C)O)[C@]2(C)C(=O)C=CC12 (stereo not given in full) | 0.679 (inactive) |
| COc1ccc(S(=O)(=O)ON=C2CCCc3ccccc32)cc1 | 0.751 (inactive) |
| CCc1ccc(-c2nn(-c3ccccc3)cc2CSC(=N)N)cc1 | 0.201 (active) |
| C/[N+]([O-])=C\c1ccc([N+](=O)[O-])o1 | 0.0665 (active) |
| CCC1=C(OC(=O)N(CC)CC)N2C(=O)OC(=NCC(=O)OC)[C@]2(C)C2C1=CCC1C(=O)NC(=O)C12 (stereo not given in full) | 0.617 (inactive) |
| CCc1ccc(C=NNC(=O)Cc2ccc(OC)c(OC)c2)s1 | 0.627 (inactive) |
| COc1ccc(C=C2N=C(SC)NC2=O)cc1 | 0.705 (inactive) |
| CCCC(O)c1cc2cc(OC)c(OC)cc2c(=O)o1 (stereo not given) | 0.667 (inactive) |
| Cc1ccc(CN(Cc2cccnc2)C(=S)Nc2cccc(Cl)c2C)cc1 | 0.672 (inactive) |
| O=C(NN=Cc1cccn1-c1cccc(C(=O)O)c1)Nc1ccccc1 | 0.627 (inactive) |

| Compound | OD600 absorbance |
| --- | --- |
| COc1ccc(C2C=CCN(S(=O)(=O)C=Cc3ccccc3)C(Cc3ccccc3)C(=O)N2Cc2ccc(F)cc2)cc1 (stereo not given) | 0.733 (inactive) |
| CCNS(=O)(=O)c1ccc(NC(=O)Nc2cccc(C(F)(F)F)c2)cc1 | 0.51 (active) |
| COc1cc(C(C)=NNC(=O)c2cccc(S(=O)(=O)N3CCCC3)c2)cc(OC)c1OC | 0.705 (inactive) |
| CC(C)C[C@H](NC(=O)Nc1cccc(C(F)(F)F)c1)C(=O)O | 0.689 (inactive) |
| O=C1CCCC(=NNC(=O)c2cc(NS(=O)(=O)c3cccs3)cc(NS(=O)(=O)c3cccs3)c2)C1 | 0.669 (inactive) |
| Clc1c(OCCCn2ccnc2)ccc2ccccc12 | 0.49 (active) |
| CCn1cc(C(=O)NCCC(=O)NCCO)c(=O)c2cc3c(cc21)OCO3 | 0.65 (inactive) |
| O=C(O)COc1ccc(C=NNC(=O)c2cccc3ccccc23)cc1 | 0.692 (inactive) |
| C#CCNC(=O)C1=CC(c2coc3ccccc3c2=O)CC(OCc2ccc(CO)cc2)O1 (stereo not given) | 0.691 (inactive) and 0.72 (inactive) |
| O=C(Nc1ccc(C(=O)N2CCOCC2)cc1)Nc1cccc(C(F)(F)F)c1 | 0.664 (inactive) |
| COc1cc(C=NNC(=O)c2ccncc2)ccc1OC(=O)c1cccc(Br)c1 | 0.605 (inactive) |
| COc1ccc(OC)c(C=Nn2c(-c3n[nH]c4c3CCC4)n[nH]c2=S)c1 | 0.697 (inactive) |
| COc1ccc(C2C3C(=O)N(C(C)(C)C)C(=O)C3[C@]3(C)C(=O)N(c4cccc(C)c4)C(=O)N23)cc1 (stereo not given in full) | 0.681 (inactive) |
| CC(NC(=O)COc1ccc(C=NNC(=O)C(=O)Nc2ccccc2Br)cc1)c1ccccc1 (stereo not given) | 0.788 (inactive) |
| Cc1ccc(CN2CCN(CC(=O)NN=Cc3ccc(C)o3)CC2)cc1 | 0.613 (inactive) |
| CCn1c(/C=C/c2ccc([N+](=O)[O-])o2)nc2ccccc2c1=O | 0.629 (inactive) |
| COc1ccc(/C=C(\NC(=O)c2ccccc2)C(=O)NN=Cc2cccnc2)cc1 | 0.669 (inactive) |
| CCNC(=S)NN=C(C)c1cc2ccccc2o1 | 0.669 (inactive) |
| COc1cc(C=Nn2cnnc2)ccc1OCCOc1ccccc1 | 0.782 (inactive) |
| C=CCN1c2ccccc2[C@]23CC(C(=O)OC)N(C(=O)c4cc(C)oc4C)C2=NC(C(=O)OC)=C(C(=O)OC)C13 (stereo not given in full) | 0.651 (inactive) |
| [N-]=[N+]=NCC(Cc1ccccc1)N1CCN(Cc2ccccc2)CCC1=O (stereo not given) | 0.705 (inactive) |
| O=C(NN=Cc1ccoc1)c1ccc([N+](=O)[O-])cc1 | 0.694 (inactive) |
| CCOC(=O)C1(CCOc2ccccc2)CCN(Cc2cc(OC)c(O)cc2Cl)CC1 | 0.602 (inactive) |

| Compound | OD600 absorbance |
| --- | --- |
| C=C[C@]1(C)CC(OC(=O)CSCCN(CC)CC)[C@]2(C)C(C)CC[C@]3(CCC(=O)C32)C(C)C1O (stereo not given in full) | 0.499 (inactive) and 0.432 (active) |
| O=C(O)C1=CC(c2ccc(Br)cc2)CC(OCc2ccc(CO)cc2)O1 (stereo not given) | 0.678 (inactive) and 0.676 (inactive) |
| COc1cc(NS(=O)(=O)c2ccc(NC(=O)c3ccc([N+](=O)[O-])cc3)cc2)ncn1 | 0.659 (inactive) |
| CCc1ccc(NC(=O)CC(C)=NNC(=O)OCc2ccc(OC)cc2)cc1 | 0.657 (inactive) |
| Cc1cc(C)c(C)c(OCC(=O)ON=C(N)c2ccccn2)c1 | 0.733 (inactive) |
| Cc1ccc2cc(C=NNC(=O)[C@@H]3CCCN3)c(Cl)nc2c1 | 0.699 (inactive) |
| COc1cccc(C=NNC(=O)CSc2cccc3cccnc23)c1 | 0.635 (inactive) |
| CCNC(=S)N1CCN(C(=O)c2ccco2)CC1 | 0.73 (inactive) |
| O=C(CO)NN=Cc1cccc(Cl)c1Cl | 0.595 (inactive) |
| Cc1[nH]c2ccccc2c1C=NNC(=S)NC(C)C | 0.649 (inactive) |
| COC(=O)c1cccc(C23CC4(C2)C(CN(CC2CCCCC2)C4c2ccccc2)C3c2ccccc2)c1 (stereo not given) | 0.699 (inactive) |
| S=c1[nH]nc(-c2ccncc2)n1N=Cc1ccccc1 | 0.705 (inactive) |
| O=C(NN=Cc1ccc(O)cc1)c1ccc(COc2cc(Cl)ccc2Cl)o1 | 0.778 (inactive) |
| CCn1c(C)nc2cc(C(=O)NN=C(C)c3ccc(N4CCOCC4)cc3)ccc21 | 0.666 (inactive) |
| CC(C)(C)C(COc1ccccc1[N+](=O)[O-])=NO | 0.627 (inactive) |
| FC(F)(F)c1cccc(NC(=S)Nc2cccc(Cl)c2)c1 | 0.501 (active) |
| Cc1cccc(NC(=S)Nc2ccc3cn[nH]c3c2)c1 | 0.655 (inactive) |
| CCOC(=O)C1C2COc3cc(OC)ccc3C2N2C(=O)N(c3ccc(C(F)(F)F)cc3)C(=O)[C@@]12C (stereo not given in full) | 0.696 (inactive) and 0.712 (inactive) |
| O=C(Nc1ccccc1C(=O)NN=Cc1ccncc1)c1ccccc1 | 0.706 (inactive) |
| CCOC(=O)C1C2COc3ccc(Cl)cc3C2N2C(=O)c3ccc(C)cc3NC(=O)[C@@]12C (stereo not given in full) | 0.705 (inactive) |
| CCCSc1ccc(C2N[C@@](CC(C)C)(C(=O)OC)C3C(=O)N(CC)C(=O)C23)cc1 (stereo not given in full) | 0.649 (inactive) |
